MOR-DOR ag: agonists of human mu-delta opioid receptor heterodimerization | activation, % at 9.3 µM | P35372+P41143 | AID 504326 | hit rate 0.3% among 340,000 | cells, OPRM1-OPRD1 heterodimerization, luminescence; in the data active = activation above about 18%;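 also: 0% = vehicle-treated cells and 100% = reference agonist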
HTR5A inv ag: HTR5A inverse agonism, opioid heterodimer counter-screen. P47898. HTR5A cell line, luminescence. inhibition, % at 9.3 µM. hit rate 0.083% among 340,000. AID 504634; in the data active = inhibition mostly above about 23%, no sharp cut-off; inactive = mostly below about 18%;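 also: 0% = cells with DMSO and 100% = no-cell wells with DMSO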
HTR5A ag ctr: HTR5A agonism, opioid heterodimer counter-screen. P47898. HTR5A agonist assay, luminescence, cell-based. activation, % at 9.3 µM. hit rate 0.61% among 340,000. AID 504692; in the data active = activation mostly above about 9.5%, no sharp cut-off; inactive = mostly below about 7.6%;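 also: 0% = cells with vehicle only and 100% = reference agonist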
p-CIP stab down: compounds decreasing mouse p/CIP protein stability; decrease of EGFP signal, % at 10 µM; F442A p/CIP-EGFP cells, EGFP fluorescence, 16 h; hit rate 0.01% among 290,000;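 active = EGFP signal decrease of at least 30% at 10 µM or well 3 SD below plate mean, unless failing retest; inactive = the rest, including hits failing retest or dose response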
MOR-DOR inv ag: inverse agonists of human mu-delta opioid receptor heterodimerization; P35372+P41143; cell-based MOR-DOR heterodimer luminescence, inverse agonism; inhibition, % at 9.3 µM; hit rate 0.21% among 340,000; in the data active = inhibition above about 22%, passing the limit was not always enough;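 also: 0% = cells with DMSO and 100% = wells without cells with DMSO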
MIN6 prolif: MIN6 beta-cell proliferation induction; MIN6 cells proliferation, ATPlite luminescence, 48 h; cells starved in 0.2% serum; 100% = growth in 10% serum; proliferation, % at 10 µM; hit rate 0.29% among 330,000;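 active = compounds whose signal lies at least 3.5 SD above the mean of all wells on their plate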;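 also: 0% = DMSO-treated cells in low-serum medium and 100% = 10% serum control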
Numbers without * were called inactive; x = no result given. The list is not random: actives were taken first. Their share in the collection is about 1.4%.

SMILES | MOR-DOR ag | HTR5A inv ag | HTR5A ag ctr | p-CIP stab down | MOR-DOR inv ag | MIN6 prolif
Cc1ccccc1CN1CCC(n2nccc2NC(=O)CCCc2ccccc2)CC1 | 0 | 10 | -2 | 18 | -1 | -4
COc1ccc(-n2cc(-c3ccccc3)c3c(=O)[nH]cnc32)cc1 | 0 | -16 | 6 | -14 | 1 | -1
C[C@H](CO)N1C[C@H](C)[C@H](CN(C)Cc2ccc(-c3ccccc3)cc2)Oc2ccc(NS(=O)(=O)c3ccccc3)cc2CC1=O | 4 | -23 | 14* | x | -24 | -6
N=c1n(Cc2ccccc2)c2ccccc2n1CC(O)COc1ccc(Cl)cc1Cl (stereo unspecified) | 31* | -80 | 31* | -20 | -173 | -5
C/C=C(\C)CN1CCC(n2nccc2NC(=O)CCCc2ccccc2)CC1 | -1 | 9 | 12* | -1 | 5 | -3
CCS(=O)(=O)C1=NN2C(=N)/C(=C\c3ccc(OC(=O)c4ccco4)c(Br)c3)C(=O)N=C2S1 | x | x | x | -48 | x | -4
COc1ccc(-c2sc3ccccc3c2-c2ccc(OCCN(C)C)cc2)cc1 | 12 | -52 | 14* | x | -66 | -6
Cc1nc2c3ccccc3nc(NNC(=O)CCC(=O)NCCN3CCN(c4ccccc4)CC3)n2n1 | -3 | -1 | 0 | -3 | 14 | 7
Cc1cc(C)nc(N2CCCC(C(=O)NCc3cccc(C(F)(F)F)c3)C2)n1 (stereo unspecified) | -2 | -12 | 12* | -13 | 12 | -3
Cc1ccc(NC(=S)N2CCN(S(=O)(=O)c3ccc(F)cc3)CC2)cc1 | 0 | 2 | 3 | -22 | 0 | -5
O=C(NCC1CCN(Cc2ccccc2F)CC1)Nc1ccccc1F | 0 | 2 | -1 | 9 | 2 | -3
N#Cc1ccc(NC(=O)COC(=O)c2cccnc2Cl)cc1 | -2 | -7 | 3 | x | 7 | 0
CC1(C)Oc2ccc3ccc(=O)oc3c2/C(=C/O)C1=O | -1 | -11 | 14* | 1 | 5 | -4
CCNC(=O)N(C)C[C@H]1N[C@@](C)(C(=O)OC)[C@H]2C(=O)N(C)C(=O)[C@@H]12 | 0 | 6 | -1 | x | 0 | -2
Cc1ccc(OCC(O)Cn2c(=N)n(Cc3ccccc3)c3ccccc32)cc1 (stereo unspecified) | 3 | 4 | 12* | 3 | -13 | -6
CC(C)(C)c1ccc(C(=O)NCCCn2ccnc2)cc1 | -4 | -2 | 1 | 5 | 17 | -5
O=C(c1ccc(Cl)c(S(=O)(=O)N2CCCCC2)c1)N1CCCC(C(F)(F)F)C1 (stereo unspecified) | -2 | -9 | 3 | x | 6 | -4
CCCCc1ccc(NC(=S)N2CCCC2)cc1 | -2 | -45 | 12* | -48 | 12 | -6
Cc1cc(C)n(C(N)=NC(=O)c2ccc([N+](=O)[O-])cc2)n1 | 1 | 11 | -3 | 42* | -2 | 0
CCS(=O)(=O)C1=NN2C(=N)/C(=C\c3ccc(SCc4ccco4)o3)C(=O)N=C2S1 | 9 | 1 | 13* | -30 | -67 | x
CC1=CN(S(=O)(=O)c2ccc(C)cc2)C[C@@H]2c3ccccc3N(S(=O)(=O)c3ccc(C)cc3)[C@H]12 | -4 | -8 | 2 | x | 20 | x
O=C(NCC1CCN(Cc2ccccc2F)CC1)Nc1cccc(Br)c1 | 3 | -49 | 14* | 1 | -15 | -4
C/C(=N\NC(=O)Cn1nc(C)cc1C)c1ccc([N+](=O)[O-])cc1 | 2 | -9 | 7 | -15 | -9 | -1
CCn1nc(NC(=O)c2ccncc2)c2cc3cccc(C)c3nc21 | 2 | -12 | 5 | -6 | -13 | -2
COCCOC(=O)c1c(C)n(C)c2ccc(OC(=O)c3c(OC)cccc3OC)cc12 | -2 | -40 | 11* | -28 | 8 | 6
SMILES | MOR-DOR ag | HTR5A inv ag | HTR5A ag ctr | p-CIP stab down | MOR-DOR inv ag | MIN6 prolif
CCn1nc(NC(=O)c2cccnc2)c2cc3cccc(C)c3nc21 | 12 | -66 | 18* | -22 | -65 | -3
Cc1ccc(/C=N\NC(=O)c2cc(OCC(F)(F)F)ccc2OCC(F)(F)F)cc1 | 28* | -48 | 15* | 2 | -128 | 1
CCc1sc(C(=O)NCCCn2ccnc2)cc1Br | -2 | -37 | 10* | 11 | 7 | -1
Cc1ccc(S(=O)(=O)N2CCN(C(=O)COC(=O)COc3ccc(Cl)cc3)CC2)c(C)c1 | -3 | -22 | -4 | x | 12 | x
CC(C)N(CCn1c(SCC(=O)Nc2cccnc2Cl)nc2ccccc2c1=O)C(C)C | 1 | 15 | -4 | x | -8 | 1
Cc1ccc(NC(=O)COC(=O)c2ccc3c(=O)n4c(nc3c2)CCC4)c(Br)c1 | 0 | 10 | -4 | x | 0 | 5
CC(C)(C)NC(=O)c1ccc2nsnc2c1 | -1 | -2 | -2 | -2 | 7 | 0.0*
COc1ccc(OCC(O)Cn2c(=N)n(Cc3ccccc3)c3ccccc32)cc1 (stereo unspecified) | -1 | 18 | 0 | -8 | 5 | -6
COc1cccc(CN(CCC(C)C)S(=O)(=O)c2cc(Br)ccc2Br)c1 | 1 | 3 | -1 | x | -4 | x
CN(C)CCOc1ccc(-c2c(-c3ccsc3)sc3ccccc23)cc1 | 5 | -28 | 9 | x | -28 | -6
O=C(COC(=O)c1ccc2c(=O)n3c(nc2c1)CCC3)Nc1ccccc1F | 0 | -30 | 11* | -2 | 1 | -2
COCCOC(=O)c1c(C)n(C)c2ccc(OC(=O)N3CCOCC3)cc12 | 0 | -17 | 1 | -1 | 2 | -1
O=c1[nH]cnc2c1c(-c1ccccc1)cn2-c1cccc(Cl)c1 | 5 | -21 | 10* | 5 | -28 | -3
COc1cc(S(=O)(=O)NCc2cccnc2)c(OC)cc1Br | -3 | 9 | 10.0* | -20 | 13 | -1
CCCc1nnc(SCC(=O)N2CCOCC2)n1Cc1ccco1 | 3 | 0 | 9.6* | -8 | -17 | -1
OC(CN(Cc1ccccc1)Cc1ccccc1)c1ccccc1 (stereo unspecified) | 5 | -6 | 1 | x | -26 | x
Nc1cc2c(cc1N)-c1ccccc1C2 | 0 | -8 | 2 | x | -2 | x
COc1ccc(NC(=O)CCC(=O)Nc2nnc(C(C)C)s2)cc1Cl | 0 | -32 | 12* | -2 | 2 | -2
Cc1cc(C)n2nc(SCC(=O)N3CCCC(C)C3)nc2n1 (stereo unspecified) | -2 | -13 | 3 | x | 11 | -3
CCOc1cc(NC(=O)C(C)C)c(OCC)cc1NC(=O)Nc1ccccc1 | 5 | 11 | -3 | 0 | -22 | -1
O=C(CSc1nnc(CNc2ccc(F)cc2)n1Cc1ccco1)N1CCCC1 | 1 | 6 | 0 | 9 | -7 | 0
O=C(c1ccc(-c2cc(O)c3ncccc3c2)cc1)N1CCNCC1 | -1 | -1 | -4 | x | 6 | -2
C=CCNC(=S)N1CCN(S(=O)(=O)c2ccc(C)cc2)CC1 | -1 | -11 | 12* | -9 | 4 | 1
